Assay results reported in PubChem BioAssay (NCATS).
Results filed as inconclusive are left out. A call without a number means that no potency is given here. The source made the active and inactive calls. Calls follow the shape of the dose curve; as a rule, active = well fitted cell-killing curve with a large enough effect; inconclusive = small, poorly fitted or top-dose-only effect; inactive = flat fitted curve, though single readings scatter.

Assay: qHTS of pediatric cancer cell lines to identify multiple opportunities for drug repurposing: Primary screen for control Hh wild type fibroblast cells (AID 1347106);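 also: a drop in luminescence marks cytotoxicity and a rise apparent proliferation; nearly all actives have a fitted effect of over 55% in size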
Details: Hh wild-type fibroblast viability, CellTiter-Glo luminescence, 48 h; series mostly up to 46 µM
Description: Drug repurposing or repositioning has been offered as a strategy for drug development in oncology programs. This approach has special potential for childhood cancers and other rare or orphan diseases, where the expected return on new drug development has been a disincentive to pharmaceuticals.
In this project we exploit the poly-pharmacology of drugs to discover new indications via phenotypic screening of a panel of 19 well-characterized cell lines derived from solid tumors seen in children and adolescents. The goal is to identify approved drugs with previously unrecognized anticancer properties that has the potential to reveal new mechanisms and biological processes involved in carcinogenesis or drug resistance. We employed a titration-based paradigm (quantitative high-throughput screening or qHTS), where all compounds were tested at multiple concentrations for their effect on cell viability. Concentration-response curves (CRCs) were derived directly from the primary screen, and both potency and efficacy values were used to identify compounds with robust bioactivity profiles. We screened the NIH Chemical Genomics Center (NCGC) Pharmaceutical Collection (NPC) and Mechanism Interrogation Plate (MIPE) small molecule collections of approved and investigational compounds against these cell lines; and measured metabolically active cells after 48 hours of compound treatment as a proxy for cell viability.
Assay Submitter: Nathalia J. Martinez, National Center for Advancing Translational Sciences, National Institutes of Health, Rockville, MD, USA; email: natalia.martinez@nih.gov
[1] Shen, M et al. Quantitative high-throughput phenotypic screening of pediatric cancer cell lines identifies multiple opportunities for drug repurposing. Oncotarget 2017 Dec 19;9(4):4758-4772. PMID 29435139.
The cells were obtained from University of North Carolina (UNC), Pediatric Preclinical Testing Program (PPT), and Coriell Institute (CI).
qHTS cell viability assay:
Cells were assayed in growth media at a density of 500-1,000 cells/well. Five microliters of cells were dispensed into 1,536-well, white, solid-bottom, TC-treated plates (Greiner Bio One) using a multidrop dispenser and incubated at 37 degrees C, 5% CO2, under a humidified atmosphere for 5 hours. Twenty-three nanoliters of compounds and controls (neutral control DMSO or positive control bortezomib at final concentration of 2.3 µM) were subsequently transferred by Kalypsys pintool. For primary screens, the MIPE collection was tested at 11-point dilutions (final concentrations range from 0.78 nM to 46 µM) and the NPC collection at 8-point dilutions (final concentrations range from 0.59 nM to 46 µM). Compounds tested in follow-up screens were assayed at 11-point dilutions. Cells were incubated for 48 hours, followed by addition of 3 µL of CellTiter-Glo (Promega). After a 15 min incubation at room temperature, samples were analyzed for luminescence intensity using a ViewLux High-throughput CCD imager equipped with clear filters.

Structure (SMILES)	Potency	activity change, negative = cytotoxic
Cc1cc2c(cc1C1(c3ccc(C(=O)O)cn3)CC1)C(C)(C)CCC2(C)C	inactive	–
O=C(O)c1nc(=O)[nH]c(=O)[nH]1	inactive	–
O=C(NC[C@H](O)CO)c1ccncc1Nc1ccc(I)cc1F	inactive	–
COc1nccc(-c2c(-c3ccc(F)cc3)ncn2C2CCC(O)CC2)n1 (stereo not given)	inactive	–
COc1ccc2cc1Oc1ccc(cc1)C[C@H]1c3cc(c(OC)cc3CCN1C)Oc1c(OC)c(OC)cc3c1[C@H](C2)N(C)CC3	inactive	–
CC1=C[C@@H]2[C@@H]([C@@H](O)C[C@@]3(C)[C@H]2C[C@@H](C)[C@]3(O)C(=O)CO)[C@@]2(C)Cc3cnn(-c4ccccc4)c3C=C12	inactive	–
NC(=O)c1ncn([C@@H]2O[C@H](CO)[C@@H](O)[C@@H]2O)n1	inactive	–
CCC(=O)NCC[C@@H]1CCc2ccc3c(c21)CCO3	inactive	–
C[C@H]1[C@H](O)O[C@@H]2O[C@@]3(C)CC[C@@H]4[C@H](C)CC[C@@H]1[C@@]24OO3	inactive	–
Cc1cc2nc3c(=O)[nH]c(=O)nc-3n(CC(O)C(O)C(O)CO)c2cc1C (stereo not given)	inactive	–
COc1ccc(C=CC(=O)Nc2ccccc2C(=O)O)cc1OC	inactive	–
COc1nc(C)cnc1NS(=O)(=O)c1cccnc1-c1ccc(-c2nnco2)cc1	inactive	–
CC(C)(F)C[C@H](N[C@@H](c1ccc(-c2ccc(S(C)(=O)=O)cc2)cc1)C(F)(F)F)C(=O)NC1(C#N)CC1	inactive	–
CN[C@H]1[C@@H](O[C@@H]2[C@H](O[C@@H]3[C@@H](O)[C@@H](O)[C@@H](N=C(N)N)[C@@H](O)[C@@H]3N=C(N)N)O[C@H](C)[C@@]2(O)C=O)O[C@@H](CO)[C@@H](O)[C@H]1O	–	10.5% [at 9.22 µM] (inactive)
CC(C)C[C@@H](N)[C@H](O)C(=O)N[C@H](C(=O)N[C@H](C(=O)N[C@@H](CC(=O)O)C(=O)O)C(C)C)C(C)C	inactive	–
CN(C)c1ccc(-c2nc3ncc(Cl)c(N4CCN(CC(=O)Nc5nccs5)CC4)c3[nH]2)cc1	inactive	–
COc1ccc2ccc(=O)oc2c1CC=C(C)C	inactive	–
CNC(=O)c1cc(Oc2ccc(NC(=O)Nc3ccc(Cl)c(C(F)(F)F)c3)c(F)c2)ccn1	inactive	–
COc1ccc(-c2nc3ccc(C4=NNC(=O)CC4C)cc3[nH]2)cc1 (stereo not given)	inactive	–
Fc1ccc(C(c2ccc(F)cc2)N2CCN(CC=Cc3ccccc3)CC2)cc1	inactive	–

Structure (SMILES)	Potency	activity change, negative = cytotoxic
Nc1ncnc2c1c(-c1cccc(OCc3ccccc3)c1)cn2C1CC(CN2CCC2)C1 (stereo not given)	inactive	–
O=C(Nc1ccccc1)Nc1ccc(-c2ccc(C(=O)[C@H]3CCC[C@H]3C(=O)O)cc2)cc1	inactive	–
COc1ccnc(CS(=O)c2nc3ccc(OC(F)F)cc3[nH]2)c1OC (stereo not given)	inactive	–
c1ccc(-c2oc3ncnc(NC[C@@H]4CCCO4)c3c2-c2ccccc2)cc1	inactive	–
CN[C@@H]1[C@@H](O)[C@@H](O[C@@H]2[C@@H](O)[C@H](O[C@H]3O[C@H](CN)[C@@H](O)[C@H](O)[C@@H]3O)[C@@H](N)C[C@@H]2NC(=O)[C@@H](O)CN)OC[C@]1(C)O	inactive	–
CNC(=O)[C@H](CC1=CN=C2C=CCC=C12)NC(=O)[C@@H](CC(=O)NO)CC(C)C	inactive	–
N[C@@H](CC(=O)N1CCn2c(nnc2C(F)(F)F)C1)Cc1cc(F)c(F)cc1F	inactive	–
COc1cc2nc(-c3cc(F)ccc3O)nc(N[C@@H]3CNC[C@@H]3C(C)(C)O)c2cc1OC	inactive	–
CN1CC(=O)N2C(Cc3c([nH]c4ccccc34)[C@H]2c2ccc3c(c2)OCO3)C1=O (stereo not given in full)	inactive	–
CCNC(=O)CCCC=CC[C@@H]1[C@H](C=CC(O)CCc2ccccc2)[C@@H](O)C[C@@H]1O (stereo not given in full)	inactive	–
Oc1cc(O)cc(C=Cc2ccc(O)c(O)c2)c1	inactive	–
CN1CCC[C@H]1CCO[C@](C)(c1ccccc1)c1ccc(Cl)cc1	inactive	–
CCC(c1ccc(O)cc1)C(CC)c1ccc(O)cc1 (stereo not given)	inactive	–
CC1(C)[C@H]2CC[C@]3(C)[C@@H](C(=O)C=C4[C@@H]5C[C@@](C)(C(=O)O)CC[C@]5(C)CC[C@]43C)[C@@]2(C)CC[C@@H]1O	inactive	–
CC(O)=C(C#N)C(=O)Nc1ccc(C(F)(F)F)cc1	inactive	–
CON(C)C(=O)N1N=C(c2cc(F)ccc2F)S[C@]1(CCCN)c1ccccc1	inactive	–
CCN1CCN(c2ccc(Nc3cc(N(C)C(=O)Nc4c(Cl)c(OC)cc(OC)c4Cl)ncn3)cc2)CC1	inactive	–
NC(N)=Nc1nc(CSCCC(N)=NS(N)(=O)=O)cs1	inactive	–
CCC[C@@H](NC(=O)[C@@H]1[C@H]2CCC[C@@H]2CN1C(=O)[C@@H](NC(=O)[C@@H](NC(=O)c1cnccn1)C1CCCCC1)C(C)(C)C)C(=O)C(=O)NC1CC1	inactive	–
CC1(C)OC2CC3C4CC(F)C5=CC(=O)C=CC5(C)C4C(O)CC3(C)[C@]2(C(=O)CO)O1 (stereo not given in full)	inactive	–
